Data from PubChem BioAssay (Tox21).
Inconclusive results are not listed. Calls of active or inactive are those of the source. Unless noted, the call rests on the fitted dose curve; in most records, active means well fitted curve in the direction sought with a large enough effect in the repeat runs; inconclusive means weak or mixed curves; inactive means no such curve, though single readings can be large; an effect the other way counts as inactive or inconclusive.

Columns and labels:
[1] = biological target: Aryl hydrocarbon receptor (Homo sapiens) (UniProt P35869); assay: qHTS assay to identify small molecule that activate the aryl hydrocarbon receptor (AhR) signaling pathway (AID 743085); further: nearly all actives have a fitted effect of over 15% in size; further: potency means the concentration at half of the fitted maximal effect;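 on activation: HG2L7.5c1 human HepG2 liver cells with stably integrated DRE-driven firefly reporter; series mostly up to about 70 µM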
In short: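 Compounds were tested in HepG2 hepatocellular carcinoma cells harbouring a stably integrated luciferase gene under control of 20 DREs. Increased reporter signal after 24 h treatment at 37C was taken as AhR activation.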

[2] = qHTS assay to identify small molecule antagonists of the peroxisome proliferator-activated receptor gamma (PPARg) signaling pathway - cell viability counter screen (AID 743194); further: nearly all actives have a fitted effect of over 55% in size; further: potency means the concentration at half of the fitted maximal effect
In short: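 PPARg-UAS-bla HEK293H cells were plated, rested 5 h at 37 C, then treated with compounds plus rosiglitazone (50 nM final) for 17 h at 37 C; viability was then read by CellTiter-Glo luminescence after 30 min at room temperature.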

[3] = qHTS assay for small molecule agonists of the antioxidant response element (ARE) signaling pathway - cell viability counter screen (AID 743203; calls by dose curve; further: nearly all actives have a fitted effect of over 55% in size; further: potency means the concentration at half of the fitted maximal effect)
In short: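 Following 16 hrs of compound treatment at 37C, HepG2 cells with an ARE-controlled beta-lactamase gene were lysed with CellTiter-Glo. Luminescence was read after 30 min at room temperature.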

[4] = qHTS assay for small molecule activators of the heat shock response signaling pathway - cell viability counter screen (AID 743209); further: nearly all actives have a fitted effect of over 50% in size; further: potency means the concentration at half of the fitted maximal effect
In short: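 Readout: CellTiter-Glo luminescence, 30 min at room temperature. System: HSE-bla HeLa cells, 1500/well, plated overnight. Treatment: compounds in DMSO, 5 h at 37 C.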

[5] = qHTS assay to identify small molecule agonists of the peroxisome proliferator-activated receptor delta (PPARd) signaling pathway - cell viability counter screen (AID 743211); further: nearly all actives have a fitted effect of over 55% in size; further: potency means the concentration at half of the fitted maximal effect
In short: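 Counter screen for cytotoxicity run in parallel with the PPARd reporter screen. Beta-lactamase reporter HEK293H cells exposed to compounds 17 h; ATP-based CellTiter-Glo luminescence quantified viability.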

[6] = qHTS assay to identify small molecule antagonists of the peroxisome proliferator-activated receptor delta (PPARd) signaling pathway - cell viability counter screen (AID 743213); further: nearly all actives have a fitted effect of over 50% in size; further: potency means the concentration at half of the fitted maximal effect
In short: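 HEK293H cells with the PPARd UAS-bla reporter, co-treated 17 h at 37 C with compounds and L165041 (300 nM final), were lysed with CellTiter-Glo. Luminescence indicated viable cell content.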

[7] = qHTS assay to identify small molecule agonists of the farnesoid-X-receptor (FXR) signaling pathway - cell viability counter screen (AID 743218); further: nearly all actives have a fitted effect of over 45% in size; further: potency means the concentration at half of the fitted maximal effect
In short: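 Parallel cytotoxicity test: compound-treated (16 h, 37 C) HEK 293T FXR-bla reporter cells were lysed with CellTiter-Glo and luminescence recorded.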

[8] = qHTS assay to identify small molecule antagonists of the farnesoid-X-receptor (FXR) signaling pathway - cell viability counter screen (AID 743221; active means well fitted cell-killing curve with a large enough effect in the repeat runs, not every such curve was filed as active; further: nearly all actives have a fitted effect of over 50% in size; further: potency means the concentration at half of the fitted maximal effect)
In short: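 Multiplexed counter screen: viability of FXR-bla HEK 293T cells under agonist stimulation by chenodeoxycholic acid (50 uM, final) and test compound for 16 h at 37 C, measured by CellTiter-Glo luminescence in the reporter wells.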

[9] = qHTS assay to identify small molecule agonists of the vitamin D receptor (VDR) signaling pathway - cell viability counter screen (AID 743224); further: nearly all actives have a fitted effect of over 50% in size; further: potency means the concentration at half of the fitted maximal effect
In short: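 Plated VDR-bla cells (4 h, 37C) received compound, incubated 16 h, then LiveBLAzer substrate 2 h RT; CellTiter-Glo added afterwards, luminescence read at 30 min.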

[10] = biological target: Peroxisome proliferator-activated receptor gamma (Homo sapiens) (UniProt P37231); assay: qHTS assay to identify small molecule antagonists of the peroxisome proliferator-activated receptor gamma (PPARg) signaling pathway (AID 743191; calls by dose curve; further: nearly all actives have a fitted effect of over 30% in size; further: potency means the concentration at half of the fitted maximal effect)
In short: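 GeneBLAzer PPARg UAS-bla HEK293H cells carrying a UAS-driven beta-lactamase reporter were plated at 3000 cells/well, preincubated 5 h at 37C, then given compound for 17 h at 37C; LiveBLAzer B/G FRET substrate was read after 1 h at room temperature.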

[11] = qHTS assay for small molecule activators of the heat shock response signaling pathway (AID 743210; active means well fitted activation curve with a large enough effect in the signal ratio in the repeat runs, with a control signal flat, not every such curve was filed as active; the % refers to the signal ratio;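 further: HeLa cells with beta-lactamase reporter driven by heat shock elements; series mostly up to about 63 µM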)
In short: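 Reporter gene assay: HeLa cells stably bearing an HSE-bla construct, compound treatment 5 h at 37 C, LiveBLAzer substrate 2.5 h at RT, fluorescence intensity.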

[12] = biological target: Vitamin D3 receptor (Homo sapiens) (UniProt P11473); assay: qHTS assay to identify small molecule agonists of the vitamin D receptor (VDR) signaling pathway (AID 743222; calls by dose curve)
In short: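 In VDR-bla cells, compound-induced beta-lactamase expression is quantified by FRET substrate fluorescence. Treatment lasts 16 h at 37C; substrate develops 2 h at room temperature.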

[13] = biological target: Peroxisome proliferator-activated receptor gamma (Homo sapiens) (UniProt P37231); assay: qHTS assay to identify small molecule agonists of the peroxisome proliferator-activated receptor gamma (PPARg) signaling pathway (AID 743094; active means well fitted activation curve with a large enough effect in the signal ratio in the repeat runs, not every such curve was filed as active; the % refers to the signal ratio)
In short: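 Compounds dissolved in DMSO were added to PPARg UAS-bla HEK293H cells for 17 h at 37C, and reporter expression was quantified by fluorescence intensity after 1 h with LiveBLAzer B/G FRET substrate.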

[14] = biological target: Peroxisome proliferator-activated receptor delta (Homo sapiens) (UniProt Q03181); assay: qHTS assay to identify small molecule agonists of the peroxisome proliferator-activated receptor delta (PPARd) signaling pathway (AID 743212; calls by dose curve)
In short: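 A PPARd-bla HEK293H line with beta-lactamase under an Upstream Activator Sequence is treated with compounds at 37 C. Substrate loading for 2 h at room temperature precedes the fluorescence measurement.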

[15] = biological target: Peroxisome proliferator-activated receptor delta (Homo sapiens) (UniProt Q03181); assay: qHTS assay to identify small molecule antagonists of the peroxisome proliferator-activated receptor delta (PPARd) signaling pathway (AID 743215; active means well fitted inhibition curve with a large enough effect in the signal ratio in the repeat runs, not every such curve was filed as active; the % refers to the signal ratio;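 further: cells stimulated with agonist L165041 at 300 nM final during compound exposure; series mostly up to about 62 µM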)
In short: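 HEK293H UAS-bla, PPARd; agonist L165041 300 nM final with cpd in DMSO; 37 C 17 h; FRET substrate, RT 2 h; fluorescence intensity.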

[16] = biological target: Bile acid receptor (Homo sapiens) (UniProt Q96RI1); assay: qHTS assay to identify small molecule antagonists of the farnesoid-X-receptor (FXR) signaling pathway (AID 743217; active means well fitted inhibition curve with a large enough effect in the signal ratio in the repeat runs, not every such curve was filed as active; the % refers to the signal ratio)
In short: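 GeneBLAzer FXR-UAS-bla HEK 293T, CDCA-stimulated (50 uM final). Compound treatment 16 h, 37 °C. Detection: beta-lactamase cleavage of B/G FRET substrate, fluorescence.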

[17] = biological target: Bile acid receptor (Homo sapiens) (UniProt Q96RI1); assay: qHTS assay to identify small molecule agonists of the farnesoid-X-receptor (FXR) signaling pathway (AID 743220; active means well fitted activation curve with a large enough effect in the signal ratio in the repeat runs, not every such curve was filed as active; the % refers to the signal ratio)
In short: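 Beta-lactamase reporter under UAS control in GeneBLAzer FXR HEK 293T cells (5000/well) measured with LiveBLAzer FRET substrate after 2 h at room temperature. Compound exposure lasted 16 h at 37C.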

[18] = biological target: Vitamin D3 receptor (Homo sapiens) (UniProt P11473); assay: qHTS assay to identify small molecule antagonists of the vitamin D receptor (VDR) signaling pathway (AID 743223; active means well fitted inhibition curve with a large enough effect in the signal ratio in the repeat runs, not every such curve was filed as active; the % refers to the signal ratio; further: potency means the concentration at half of the fitted maximal effect)
In short: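 Cells carrying a VDR-driven beta-lactamase reporter (VDR-bla) were co-treated with compound and 3 nM final 1alpha,25-dihydroxyvitamin D3 for 16 h at 37C; reporter activity was measured as FRET substrate fluorescence after 2 h at room temperature.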

[19] = qHTS assay to identify small molecule that activate the aryl hydrocarbon receptor (AhR) signaling pathway - cell viability counter screen (AID 743086); further: nearly all actives have a fitted effect of over 45% in size; further: potency means the concentration at half of the fitted maximal effect
In short: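 HepG2-AhR-luc (HG2L7.5c1) cells, 4000/well, were preincubated 5 h at 37C, exposed to compound in qHTS format for 24 hr at 37C, then given CellTiter-Fluor for 30 min; viability was read as fluorescence in the reporter wells.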

Measured: Potency

Chain of Vitamin D3 receptor (Homo sapiens) (P11473 whole entry, looked up): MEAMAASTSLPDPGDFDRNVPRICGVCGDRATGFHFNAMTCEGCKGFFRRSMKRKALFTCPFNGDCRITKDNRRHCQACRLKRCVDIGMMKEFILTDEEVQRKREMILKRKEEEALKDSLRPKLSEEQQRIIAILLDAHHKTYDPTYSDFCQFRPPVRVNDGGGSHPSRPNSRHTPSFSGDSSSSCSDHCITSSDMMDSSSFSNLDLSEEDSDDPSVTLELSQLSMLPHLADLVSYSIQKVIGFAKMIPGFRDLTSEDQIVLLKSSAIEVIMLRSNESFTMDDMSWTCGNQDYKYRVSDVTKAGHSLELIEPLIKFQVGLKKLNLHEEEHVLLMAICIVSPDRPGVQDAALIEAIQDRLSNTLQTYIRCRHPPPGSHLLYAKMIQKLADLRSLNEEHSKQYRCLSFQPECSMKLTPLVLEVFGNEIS
Chain of Bile acid receptor (Homo sapiens) (Q96RI1 whole entry, looked up): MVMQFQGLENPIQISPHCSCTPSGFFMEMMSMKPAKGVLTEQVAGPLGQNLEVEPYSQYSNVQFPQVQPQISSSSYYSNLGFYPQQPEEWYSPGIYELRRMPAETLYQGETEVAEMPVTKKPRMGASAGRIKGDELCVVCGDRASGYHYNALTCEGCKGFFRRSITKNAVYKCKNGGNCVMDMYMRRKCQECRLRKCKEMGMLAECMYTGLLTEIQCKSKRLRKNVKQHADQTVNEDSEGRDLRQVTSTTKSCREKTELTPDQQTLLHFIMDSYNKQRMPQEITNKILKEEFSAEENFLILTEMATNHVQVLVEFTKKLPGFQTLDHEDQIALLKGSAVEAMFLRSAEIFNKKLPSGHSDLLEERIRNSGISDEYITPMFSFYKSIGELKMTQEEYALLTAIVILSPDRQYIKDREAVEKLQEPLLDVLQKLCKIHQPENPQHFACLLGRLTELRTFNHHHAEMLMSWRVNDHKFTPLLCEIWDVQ
Chain of Peroxisome proliferator-activated receptor delta (Homo sapiens) (Q03181 whole entry, looked up): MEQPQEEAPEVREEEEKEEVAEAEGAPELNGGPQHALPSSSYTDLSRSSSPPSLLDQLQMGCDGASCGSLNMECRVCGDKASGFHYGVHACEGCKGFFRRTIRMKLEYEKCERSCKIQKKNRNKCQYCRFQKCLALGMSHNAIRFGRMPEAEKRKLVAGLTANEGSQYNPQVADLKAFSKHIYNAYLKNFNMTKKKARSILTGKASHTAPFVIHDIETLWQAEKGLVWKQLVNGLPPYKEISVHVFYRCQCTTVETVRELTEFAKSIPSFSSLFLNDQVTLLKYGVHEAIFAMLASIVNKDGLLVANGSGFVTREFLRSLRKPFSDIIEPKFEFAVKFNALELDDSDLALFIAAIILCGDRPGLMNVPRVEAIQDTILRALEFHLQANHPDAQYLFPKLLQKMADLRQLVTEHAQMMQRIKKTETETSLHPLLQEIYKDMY
Chain of Peroxisome proliferator-activated receptor gamma (Homo sapiens) (P37231 whole entry, looked up): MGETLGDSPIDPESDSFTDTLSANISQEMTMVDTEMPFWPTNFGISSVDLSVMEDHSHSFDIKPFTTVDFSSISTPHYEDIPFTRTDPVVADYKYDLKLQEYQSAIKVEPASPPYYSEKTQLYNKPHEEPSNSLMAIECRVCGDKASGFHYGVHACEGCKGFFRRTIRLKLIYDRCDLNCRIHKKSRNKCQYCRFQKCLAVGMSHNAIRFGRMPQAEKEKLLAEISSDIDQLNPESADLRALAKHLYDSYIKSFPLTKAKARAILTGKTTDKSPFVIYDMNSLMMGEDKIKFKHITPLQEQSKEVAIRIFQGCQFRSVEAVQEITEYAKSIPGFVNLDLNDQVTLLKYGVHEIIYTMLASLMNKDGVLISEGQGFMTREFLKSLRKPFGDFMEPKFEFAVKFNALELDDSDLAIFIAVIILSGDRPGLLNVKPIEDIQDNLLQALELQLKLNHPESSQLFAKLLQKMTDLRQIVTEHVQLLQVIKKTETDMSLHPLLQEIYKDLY
Chain of Aryl hydrocarbon receptor (Homo sapiens) (P35869 whole entry, looked up): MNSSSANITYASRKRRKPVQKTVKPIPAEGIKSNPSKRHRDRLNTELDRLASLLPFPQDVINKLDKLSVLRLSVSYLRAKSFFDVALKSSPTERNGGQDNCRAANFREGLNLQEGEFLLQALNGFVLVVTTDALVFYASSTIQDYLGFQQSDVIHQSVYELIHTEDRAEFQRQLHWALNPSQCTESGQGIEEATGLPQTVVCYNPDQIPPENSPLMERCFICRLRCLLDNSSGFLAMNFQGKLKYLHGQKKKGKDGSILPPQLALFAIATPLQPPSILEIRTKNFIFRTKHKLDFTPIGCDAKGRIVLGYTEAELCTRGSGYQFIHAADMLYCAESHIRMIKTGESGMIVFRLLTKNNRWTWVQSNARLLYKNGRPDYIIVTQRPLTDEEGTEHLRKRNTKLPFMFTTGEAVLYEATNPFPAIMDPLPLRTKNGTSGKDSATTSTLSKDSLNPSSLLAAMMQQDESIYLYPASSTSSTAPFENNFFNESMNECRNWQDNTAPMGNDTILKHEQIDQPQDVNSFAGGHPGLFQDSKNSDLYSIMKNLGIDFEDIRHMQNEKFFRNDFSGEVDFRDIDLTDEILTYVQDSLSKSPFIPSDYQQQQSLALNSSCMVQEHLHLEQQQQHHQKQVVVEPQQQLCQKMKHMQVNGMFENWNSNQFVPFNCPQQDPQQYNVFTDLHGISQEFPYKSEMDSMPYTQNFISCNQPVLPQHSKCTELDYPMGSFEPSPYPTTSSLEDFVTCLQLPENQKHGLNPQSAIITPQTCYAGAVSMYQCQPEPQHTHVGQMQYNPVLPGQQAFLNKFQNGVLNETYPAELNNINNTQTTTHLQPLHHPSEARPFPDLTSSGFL

CCCCCCCC/C=C\CCCCCCCCOCCO
inactive: [1]
active: [2] 56.8 µM | [3] 63.1 µM | [4] 28.4 µM | [5] 17.9 µM | [6] 25.4 µM | [7] 22.6 µM | [8] 28.4 µM | [9] 25.4 µM

COc1ccc(CN2CCN(C(c3ccc(F)cc3)c3ccc(F)cc3)CC2)c(OC)c1OC
active: [10] 26.6 µM | [2] 26.6 µM | [6] 23.7 µM | [7] 21.1 µM | [8] 29.8 µM | [9] 29.8 µM
inactive: [1] | [3] | [4] | [11] | [12]

CNCc1cc(F)ccc1Oc1ccc(Cl)c(Cl)c1
active: [3] 61.1 µM | [7] 49 µM
not listed: [5] | [6] | [9] | [16] | [17] | [18] | [19]
inactive: all other assays above

O=C1c2c(O)ccc(Nc3ccc(CCO)cc3)c2C(=O)c2c([N+](=O)[O-])ccc(O)c21
active: [1] 6.86 µM | [10] 54.9 µM
not listed: [3] | [6] | [12] | [13] | [15] | [18] | [19]
inactive: all other assays above

Oc1ccc(C2(c3ccc(O)cc3)CC3CC2C2CCCC32)cc1 (configuration not stated)
active: [2] 26.5 µM | [3] 58.7 µM | [4] 52.8 µM | [5] 14.9 µM | [6] 23.6 µM | [7] 18.7 µM | [18] 47 µM | [9] 23.6 µM
inactive: [1]

Oc1c(Cl)cc(Cl)c2cccnc12
active: [1] 4.73 µM
inactive: [19] | [4] | [8]

O=C1C=CC(=O)N1c1ccc(Cc2ccc(N3C(=O)C=CC3=O)cc2)cc1
inactive: [1] | [14]
active: [2] 13.8 µM | [3] 17.2 µM | [4] 17.4 µM | [5] 38.9 µM | [6] 34.7 µM | [9] 17.4 µM

CCCCCCCCCCCCCCCCCC[N+](C)(C)Cc1ccccc1
inactive: [1]
active: [2] 44.1 µM | [3] 19.5 µM | [4] 27.8 µM | [5] 11.1 µM | [7] 19.7 µM | [8] 27.8 µM | [18] 22.1 µM | [9] 13.9 µM

O=C(Oc1ccccc1)c1ccccc1C(=O)Oc1ccccc1
inactive: [19] | [2] | [3] | [4] | [5] | [14] | [15] | [7] | [8] | [9]

O=C1C=CC(=O)N1
inactive: [1] | [17] | [12]
active: [2] 25.2 µM | [3] 62.8 µM | [5] 40 µM | [6] 44.8 µM | [9] 12.6 µM

CCCCCCCCNC(C)C(O)c1ccc(SC(C)C)cc1 (configuration not stated)
active: [19] 23.7 µM | [2] 23.7 µM | [3] 16.8 µM | [4] 18.8 µM | [5] 9.44 µM | [6] 8.41 µM | [7] 18.8 µM | [8] 23.7 µM | [9] 13.3 µM

Cc1onc(-c2ccccc2Cl)c1C(=O)N[C@@H]1C(=O)N2[C@@H]1SC(C)(C)[C@@H]2C(=O)O
not listed: [1] | [14] | [15] | [18]
inactive: all other assays above

CCC(C)Nc1ccc(NC(C)CC)cc1 (configuration not stated)
active: [19] 55.5 µM | [2] 12.5 µM | [3] 7.84 µM | [4] 22.3 µM | [5] 12.5 µM | [7] 22.3 µM | [8] 35.3 µM | [9] 17.7 µM
inactive: [17]

[Cl][Au]([Cl])[Cl]
inactive: [1]
active: [3] 0.77 µM | [6] 9.77 µM | [7] 2.75 µM | [8] 3.47 µM | [9] 3.89 µM

O=[N+]([O-])c1cc([N+](=O)[O-])c2ccc(S(=O)(=O)O)cc2c1O
active: [19] 24.2 µM
inactive: [2] | [3] | [4] | [5] | [7] | [8] | [9]

CCc1oc2ccccc2c1C(=O)c1cc(Br)c(O)c(Br)c1
inactive: [19]
active: [3] 23.7 µM

c1cc(C(c2ccc(OCC3CO3)cc2)c2ccc(OCC3CO3)cc2)ccc1OCC1CO1 (configuration not stated)
inactive: [1] | [4] | [6] | [8]
active: [2] 21.9 µM | [5] 54.9 µM
